Here are results for ten compounds from PubChem BioAssay.

The list shows a part of the results. Inconclusive results are not listed. A number with no mark means an inactive call. Calls of active or inactive are those of the source.

The target of assay [1] is Solute carrier family 12 member 5 (Homo sapiens) (UniProt Q9H2X9). Description: retest of KCC2 transport modulators without sodium – cell-based, HEK293 KCC2, thallium flux, secondary assay, confirmation (AID 1713). The settings on record: FluoZin2 fluorescence, at 10 µM, stronger effect = higher value.
Chain of Solute carrier family 12 member 5 (Homo sapiens) (Q9H2X9 whole entry, looked up): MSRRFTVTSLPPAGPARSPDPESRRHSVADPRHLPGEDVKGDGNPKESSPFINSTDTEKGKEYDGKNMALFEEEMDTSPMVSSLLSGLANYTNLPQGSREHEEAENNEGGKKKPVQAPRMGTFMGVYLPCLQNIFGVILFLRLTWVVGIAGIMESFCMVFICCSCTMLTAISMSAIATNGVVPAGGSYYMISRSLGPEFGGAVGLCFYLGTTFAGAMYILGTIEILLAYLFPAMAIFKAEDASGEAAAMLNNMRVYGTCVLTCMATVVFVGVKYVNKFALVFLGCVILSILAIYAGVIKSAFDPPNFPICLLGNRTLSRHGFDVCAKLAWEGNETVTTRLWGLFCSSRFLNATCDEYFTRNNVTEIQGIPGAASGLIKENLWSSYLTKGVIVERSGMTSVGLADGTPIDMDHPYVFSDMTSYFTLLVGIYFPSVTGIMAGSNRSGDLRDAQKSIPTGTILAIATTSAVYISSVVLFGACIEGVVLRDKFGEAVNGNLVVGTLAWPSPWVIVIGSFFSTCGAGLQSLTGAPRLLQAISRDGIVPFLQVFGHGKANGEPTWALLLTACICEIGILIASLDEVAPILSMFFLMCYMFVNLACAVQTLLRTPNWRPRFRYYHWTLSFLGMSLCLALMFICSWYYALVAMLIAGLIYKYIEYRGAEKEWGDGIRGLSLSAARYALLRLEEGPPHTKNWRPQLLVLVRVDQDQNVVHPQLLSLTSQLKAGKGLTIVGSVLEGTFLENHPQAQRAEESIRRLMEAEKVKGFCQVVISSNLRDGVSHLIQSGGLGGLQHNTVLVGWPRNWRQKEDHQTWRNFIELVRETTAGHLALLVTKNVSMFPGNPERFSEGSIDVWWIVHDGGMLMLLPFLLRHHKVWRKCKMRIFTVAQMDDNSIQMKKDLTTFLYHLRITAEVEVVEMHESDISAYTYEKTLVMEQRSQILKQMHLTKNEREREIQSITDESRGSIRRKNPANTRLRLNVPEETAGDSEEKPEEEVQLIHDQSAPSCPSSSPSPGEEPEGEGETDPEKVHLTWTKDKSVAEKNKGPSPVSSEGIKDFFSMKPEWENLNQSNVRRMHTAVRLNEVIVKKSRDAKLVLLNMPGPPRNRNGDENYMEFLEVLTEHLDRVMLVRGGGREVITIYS
A short description of the next assay: PubChem AID 1714.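 Note: raw slope of fluorescence over initial fluorescence between 10 and 20 s after thallium.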 The settings on record: HEK293-KCC2 + bumetanide/ouabain, thallium flux FluoZin2; at 10 µM; stronger effect = higher value.
In assay [2] the target is Solute carrier family 12 member 5 (Homo sapiens) (UniProt Q9H2X9). The assay can be described thus: retest of KCC2 transport modulation, ouabain-free – cell-based, HEK293 KCC2, thallium flux, FluoZin2, secondary assay 2, confirmation (AID 1715;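 active = thallium flux slope more than 3 SD above or below the plate's solvent-only control mean, mostly below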;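 note: raw slope with 0.1% DMSO as baseline and bumetanide as block control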). To be noted: HEK293-KCC2, thallium flux FluoZin2 fluorescence; at 10 µM; actives lie on both sides; F/F0 rise rate, 10–20 s post-thallium.

Assay [3] is described as follows: compound effects on native HEK Tl+ uptake – HEK cells, counterscreen 1, counter-screen for KCC2 modulator project, confirmation (AID 1716;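 active = thallium flux rate significantly above the same plate's solvent-only control wells, beyond their mean plus 3 SD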). To be noted: HEK293 parental cells, thallium flux FluoZin2, ouabain; at 10 µM; baseline-ratio fluorescence slope, 10–20 s after thallium. A general note: The purpose of a counterscreen is to sort out artefacts and off-target activity.

Assay [4] is described as follows: native HEK Tl+ uptake effects, second counter-screen – HEK cells, counterscreen 2, counter-screen for KCC2 modulator project, confirmation (AID 1718;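 active = thallium flux slope above the same plate's solvent-control mean plus 3 SD in both duplicate wells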;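 note: run without ouabain in cells lacking the KCC2 cotransporter; slope of fluorescence scaled to its starting value between 10 and 20 s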). To be noted: HEK293 parental, thallium flux FluoZin-2 fluorescence slope; at 10 µM.
Assay [5] deals with Solute carrier family 12 member 5 (Homo sapiens) (UniProt Q9H2X9). Description: modulation of KCC2 thallium flux in HEK cells – cell-based, ouabain, retest, confirmation (AID 1717;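 active = thallium flux slope beyond 3 SD from same-plate DMSO control mean in most replicates, usually higher, sometimes lower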;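 note: slope of initial-normalized fluorescence between seconds 10 and 20 after thallium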). To be noted: HEK293-KCC2, thallium flux FluoZin2 fluorescence, at 10 µM, bidirectional: low = inhibitor, high = activator.

Regarding `CC(=O)NC(=S)NNC(=O)c1ccc(Br)cc1`, the normalised thallium flux (F/F0 slope) in assay [1] is 0.00779. Besides, the normalized thallium flux is 0.0133 (active) in “PubChem AID 1714” and 0.0358 in assay [2]. The thallium flux rate (normalised fluorescence) in assay [3] is 0.0158 (active). The thallium flux slope in assay [4] was 0.0176 (active).

Consider `O=C(Cn1c(-c2ccc(Cl)cc2)noc1=O)N1CCN(c2ccccc2F)CC1`, for which, in assay [1], the normalised thallium flux (F/F0 slope) was 0.00839. For the same compound, the values for the normalized thallium flux (in the assay “PubChem AID 1714”; in assay [2]) were 0.00664 and 0.0245 (active), respectively. Also, the thallium flux rate (normalised fluorescence) in assay [3] is 0.00698. In assay [4], the thallium flux slope is 0.00981.

Regarding `Cc1onc(-c2ccccc2)c1C(=O)NNC(=S)NC(=O)c1ccc(F)cc1`, the normalised thallium flux (F/F0 slope) in assay [1] was 0.00605. Besides, the normalized thallium flux in the assay “PubChem AID 1714” was 0.0254 (active); in assay [2] it was 0.0354. In addition, the thallium flux rate (normalised fluorescence) in assay [3] is 0.018 (active). Also, the raw Tl+ flux slope (below DMSO = inhibition, above = activation) in assay [5] was 0.0299 (active). Further, the thallium flux slope in assay [4] is 0.0217 (active).

For `CCOc1ccc(C(=O)NCCCN2CCCC2=O)cc1`, in assay [1], the normalised thallium flux (F/F0 slope) was 0.00821. Besides, the normalized thallium flux in “PubChem AID 1714” was 0.00728; in assay [2], 0.0335. Further, the thallium flux rate (normalised fluorescence) in assay [3] was 0.00778. Moreover, the raw Tl+ flux slope (below DMSO = inhibition, above = activation) in assay [5] was 0.0225. In addition, the thallium flux slope in assay [4] is 0.0108.

As for `S=c1ccc2ccccc2[nH]1`, the normalised thallium flux (F/F0 slope) in assay [1] is 0.0228 (active). The normalized thallium flux is 0.0237 (active) in “PubChem AID 1714” and 0.0335 in assay [2]. The thallium flux rate (normalised fluorescence) in assay [3] is 0.0196 (active). Further, in assay [5], the raw Tl+ flux slope (below DMSO = inhibition, above = activation) is 0.0247 (active). Besides, the thallium flux slope in assay [4] was 0.0209 (active).

As to `Cc1oc(C(N)=O)cc1COc1ccc(C(N)=O)cc1`, in assay [1], the normalised thallium flux (F/F0 slope) is 0.01. Moreover, the normalized thallium flux was 0.00743 in the assay “PubChem AID 1714” and 0.0348 in assay [2]. Also, the thallium flux rate (normalised fluorescence) in assay [3] is 0.00438. The raw Tl+ flux slope (below DMSO = inhibition, above = activation) in assay [5] is 0.0196. The thallium flux slope in assay [4] is 0.0116.

In the case of `CC(C)n1cnc2c(Nc3cccc(Cl)c3)nc(N(CCO)CCCO)nc21`, in assay [1], the normalised thallium flux (F/F0 slope) was 0.00575. Besides, the normalized thallium flux in “PubChem AID 1714” was 0.00472; in assay [2] it was 0.0232 (active). In addition, in assay [3], the thallium flux rate (normalised fluorescence) is 0.0075. Moreover, in assay [4], the thallium flux slope is 0.0113.

As to `O=C(Nc1nc2c(F)cc(F)cc2s1)C1COc2ccccc2O1` (stereo unspecified), the normalised thallium flux (F/F0 slope) in assay [1] was 0.017 (active). In addition, the results for the normalized thallium flux (in “PubChem AID 1714”; in assay [2]) were 0.0963 (active) and 0.0398, respectively. The thallium flux rate (normalised fluorescence) in assay [3] is 0.0378 (active). Further, in assay [5], the raw Tl+ flux slope (below DMSO = inhibition, above = activation) is 0.0383 (active). Also, the thallium flux slope in assay [4] was 0.0155 (active).

As to `CSc1ncnc2sc(C)c(C)c12`, the normalised thallium flux (F/F0 slope) in assay [1] is 0.00741. Moreover, the normalized thallium flux in “PubChem AID 1714” was 0.0121 (active); in assay [2] it was 0.0306. Besides, in assay [3], the thallium flux rate (normalised fluorescence) was 0.0146 (active). Moreover, the thallium flux slope in assay [4] was 0.0129 (active).

Take `Cc1cccc(NC(=S)NC(=O)c2ccc(Br)o2)c1`: the normalised thallium flux (F/F0 slope) in assay [1] is 0.0193 (active). In addition, the normalized thallium flux in the assay “PubChem AID 1714” was 0.142 (active); in assay [2], 0.0972 (active). Besides, the thallium flux rate (normalised fluorescence) in assay [3] was 0.129 (active). For the same compound, the raw Tl+ flux slope (below DMSO = inhibition, above = activation) in assay [5] is 0.124 (active). In assay [4], the thallium flux slope was 0.0866 (active).
